A number with no mark means an inactive call. Results filed as inconclusive are left out. Activity calls are given as the source filed them. Unless noted, calls come from the whole dose curve; as a rule, active = well fitted curve in the direction sought with a large enough effect; inconclusive = small, poorly fitted or top-dose-only effect, or another doubt; inactive = no such curve, though single readings can be large; an effect the other way counts as inactive or inconclusive.
What was measured:
[1] = qHTS for differential inhibitors of proliferation of Plasmodium falciparum line 7G8 (AID 1815);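 note: potency is the fitted concentration of half-maximal effect; parasite growth measured after three days of incubation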
[2] = qHTS for differential inhibitors of proliferation of Plasmodium falciparum line GB4 (AID 1816); details: Potency: Plasmodium falciparum GB4 proliferation inhibition;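 note: potency is the fitted concentration of half-maximal effect; parasite growth measured after 72 h incubation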
[3] = qHTS for differential inhibitors of proliferation of Plasmodium falciparum line 3D7 (AID 1876); note: potency is the fitted concentration of half-maximal effect
[4] = qHTS for differential inhibitors of proliferation of Plasmodium falciparum line D10 (AID 1877);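 note: potency is the fitted concentration of half-maximal effect; parasites grown with compound for 72 h before DNA staining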
[5] = qHTS for differential inhibitors of proliferation of Plasmodium falciparum line Dd2 (AID 1882); details: Potency: Plasmodium falciparum Dd2 proliferation inhibition; note: potency is the fitted concentration of half-maximal effect; nearly all actives have a fitted effect of over 65% in size
Method in brief: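 Dd2-infected erythrocytes (0.3% parasitemia, 2.5% hematocrit final) incubated with compound 72 h at 37 C, 5% CO2; lysed with saponin/Triton buffer containing SYBR Green I, incubated overnight in the dark, then read by fluorescence (485/535 nm). Normalized to 0.29 uM artemisinin and DMSO.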

[6] = qHTS for differential inhibitors of proliferation of Plasmodium falciparum line W2 (AID 1883); details: Potency: Plasmodium falciparum W2 proliferation inhibition;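 note: potency is the fitted concentration of half-maximal effect; parasites grown with compound for 72 h before lysis and staining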
[7] = qHTS for differential inhibitors of proliferation of Plasmodium falciparum line HB3 (AID 1886); details: Potency: Plasmodium falciparum HB3 proliferation inhibition;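 note: potency is the fitted concentration of half-maximal effect; parasites grown with compound for 72 h before SYBR Green readout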
[8] = target: Ferritin light chain (Equus caballus) (UniProt P02791); assay: qHTS Validation Assay for Identification of Novel General Anesthetics (AID 2323); note: series mostly up to about 77 µM; % is set by controls: 0 for no effect and ±100 for the full control effect
Sequence of Ferritin light chain (Equus caballus) (P02791 2-175 limits assumed): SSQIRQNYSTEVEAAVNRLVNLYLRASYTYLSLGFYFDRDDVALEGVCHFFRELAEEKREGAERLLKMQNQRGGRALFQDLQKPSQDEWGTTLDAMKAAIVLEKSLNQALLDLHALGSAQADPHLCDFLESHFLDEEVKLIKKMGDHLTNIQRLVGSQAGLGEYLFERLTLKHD
Method in brief: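 Normalized fluorescence response, scaled between free 1-AMA and 1-AMA/apoferritin complex, fitted to a four-parameter Hill equation for concentration-effect values. Binding mix: 10 uM horse-spleen apoferritin, 50% saturated 1-AMA in PBS; read 380/535 nm after 10 min.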

[9] = target: ATP-dependent DNA helicase Q1 (Homo sapiens) (UniProt P46063); assay: qHTS Validation Assay for Inhibitors of RecQ-Like Dna Helicase 1 (RECQ1) (AID 2353);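 note: plate controls were DMSO vehicle for no effect and enzyme-free control for full effect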
Method in brief: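 50 nM RECQ1T1 preincubated 15 min with compound in Tris pH 8.0 buffer with MgCl2, DTT, Tween-20 and 2.5 ug/ml poly(dI-dC); started with 200 nM TAMRA/BHQ-2 forked duplex and 2 mM ATP. Unwinding read as fluorescence (525/598 nm), two reads 2 h apart.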

[10] = Validation screen for inhibitors of Lassa infection (AID 463096; calls by dose curve; note: % is set by controls: 0 for no effect and ±100 for the full control effect)
[11] = target: M-phase phosphoprotein 8 (Homo sapiens) (UniProt Q99549); assay: qHTS Validation Assay for Inhibitors for MPP8 Chromodomain Interactions with Methylated Histone Tails (AID 488949);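 note: 50 nM MPP8 with 50 nM peptide preformed then compounds added for 30 min; AlphaScreen signal from MPP8 chromodomain bound to biotinylated H3K9me3 peptide; top concentration of the series differs between compounds; % is set by controls: 0 for no effect and ±100 for the full control effect; nearly all actives have a fitted effect of over 55% in size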
Method in brief: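 Chemiluminescent proximity assay: histidine-tag capture via nickel acceptor beads, biotin peptide via streptavidin donor beads. Protein and peptide each at 50 nM, pH 7.4, with 30 min incubations at room temperature for complex formation, compound exposure and bead binding.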

[12] = target: Transient receptor potential cation channel subfamily V member 1 (Homo sapiens) (UniProt Q8NER1); assay: HTS Assay for Compounds that Act as Enhancers of the Vanilloid Receptor 1 (AID 488979); note: 0% is about no effect
Sequence of Transient receptor potential cation channel subfamily V member 1 (Homo sapiens) (Q8NER1 whole entry, looked up): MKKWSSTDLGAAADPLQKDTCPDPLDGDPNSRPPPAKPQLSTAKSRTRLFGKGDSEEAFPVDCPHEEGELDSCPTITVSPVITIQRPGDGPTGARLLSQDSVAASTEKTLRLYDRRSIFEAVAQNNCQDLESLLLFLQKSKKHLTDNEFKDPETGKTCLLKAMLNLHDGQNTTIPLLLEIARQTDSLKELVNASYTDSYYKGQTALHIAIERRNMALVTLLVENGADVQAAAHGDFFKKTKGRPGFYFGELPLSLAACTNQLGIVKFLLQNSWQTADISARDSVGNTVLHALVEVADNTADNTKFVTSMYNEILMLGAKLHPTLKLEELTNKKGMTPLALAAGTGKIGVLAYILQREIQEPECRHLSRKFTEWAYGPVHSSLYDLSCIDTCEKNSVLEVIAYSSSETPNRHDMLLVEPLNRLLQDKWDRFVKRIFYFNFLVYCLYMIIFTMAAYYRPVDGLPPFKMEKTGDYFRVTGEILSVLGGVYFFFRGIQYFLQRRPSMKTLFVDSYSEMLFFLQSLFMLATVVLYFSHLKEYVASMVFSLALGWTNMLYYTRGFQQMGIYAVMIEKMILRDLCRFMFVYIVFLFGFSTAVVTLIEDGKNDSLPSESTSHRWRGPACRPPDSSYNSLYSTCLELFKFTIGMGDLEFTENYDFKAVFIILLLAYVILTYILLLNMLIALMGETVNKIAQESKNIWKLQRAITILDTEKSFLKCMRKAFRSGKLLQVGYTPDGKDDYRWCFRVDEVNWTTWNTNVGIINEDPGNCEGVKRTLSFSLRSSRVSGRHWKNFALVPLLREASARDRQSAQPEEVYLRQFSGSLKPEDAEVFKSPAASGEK
Method in brief: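 TRPV1-expressing cells loaded with Fluo-8 calcium dye; compounds added and calcium influx read kinetically for 3 min (agonist phase), then capsaicin at EC20 added and read 2 min more for enhancement. Fluorescence ex 480/em 520 nm.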

[13] = target: Thyrotropin-releasing hormone receptor (Homo sapiens) (UniProt P34981); assay: qHTS for Small Molecule Agonists and Allosteric Enhancers of Human TRH Receptor: Validation Screen for Agonists (AID 493127;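 active = calcium activation more than 3 SD above the typical response in the agonist read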; note: 0% is about no effect); details: TRH receptor agonist cell assay; at 2 µM; hits give high values
Sequence of Thyrotropin-releasing hormone receptor (Homo sapiens) (P34981 whole entry, looked up): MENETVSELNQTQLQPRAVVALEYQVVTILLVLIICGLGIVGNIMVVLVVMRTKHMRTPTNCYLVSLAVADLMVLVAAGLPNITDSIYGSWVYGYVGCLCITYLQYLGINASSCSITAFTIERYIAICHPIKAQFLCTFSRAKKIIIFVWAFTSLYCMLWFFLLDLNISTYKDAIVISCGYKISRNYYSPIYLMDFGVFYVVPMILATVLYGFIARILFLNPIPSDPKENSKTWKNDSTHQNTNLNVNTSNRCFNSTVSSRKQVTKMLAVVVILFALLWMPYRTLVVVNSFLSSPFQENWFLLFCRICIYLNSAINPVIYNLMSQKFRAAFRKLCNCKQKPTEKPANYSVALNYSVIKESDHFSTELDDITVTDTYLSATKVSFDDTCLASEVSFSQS
Method in brief: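 TRHR cells loaded with fluo-8 calcium dye; FDSS kinetic fluorescence (Ex 480/Em 530) read at 1 s/cycle after 23 nL compound addition. Agonist-mode calcium response recorded before the 10 nM TRH (EC20) addition.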

[14] = target: Galactokinase (Homo sapiens) (UniProt P51570); assay: qHTS Validation Assay for Inhibitors of Human Galactokinase (GALK) (AID 493189); note: 0% is about no effect
Sequence of Galactokinase (Homo sapiens) (P51570 whole entry, looked up): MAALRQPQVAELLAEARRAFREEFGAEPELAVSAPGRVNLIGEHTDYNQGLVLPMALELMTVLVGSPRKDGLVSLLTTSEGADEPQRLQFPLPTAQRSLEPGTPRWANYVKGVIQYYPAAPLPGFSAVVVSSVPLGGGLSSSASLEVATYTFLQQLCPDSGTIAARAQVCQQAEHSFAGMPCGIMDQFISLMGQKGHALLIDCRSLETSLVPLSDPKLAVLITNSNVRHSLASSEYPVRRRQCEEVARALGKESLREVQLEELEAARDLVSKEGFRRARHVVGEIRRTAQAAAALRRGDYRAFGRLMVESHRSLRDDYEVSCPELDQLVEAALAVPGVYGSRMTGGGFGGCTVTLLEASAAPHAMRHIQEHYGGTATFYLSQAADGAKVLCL
Method in brief: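 Enzyme activity is inferred from ATP consumption: human GALK phosphorylates galactose (100 uM) using 35 uM ATP for 1 h at room temperature, and luciferase-based Kinase-Glo Plus reports unconsumed ATP.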

[15] = Validation screen for small molecules that induce DNA re-replication in SW480 colon adenocarcinoma cells (AID 504364); note: 0% is about no effect
Method in brief: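 SW480 cells (250/well) exposed 48 h at 37 C, 5% CO2, then Hoechst-stained 40 min. Nuclear DNA content imaged by fluorescence scanning (405 nm excitation, 500-530 nm emission); re-replication scored as increased nuclei with elevated intensity.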

[16] = target: Voltage-gated inwardly rectifying potassium channel KCNH2 (Homo sapiens) (UniProt Q12809); assay: qHTS Assay for Small Molecule Inhibitors of the Human hERG Channel Activity (AID 588834);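 note: top concentration of the series differs between compounds; % is set by controls: 0 for no effect and ±100 for the full control effect; lower thallium flux fluorescence means stronger hERG block; nearly all actives have a fitted effect of over 50% in size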
Sequence of Voltage-gated inwardly rectifying potassium channel KCNH2 (Homo sapiens) (Q12809 whole entry, looked up): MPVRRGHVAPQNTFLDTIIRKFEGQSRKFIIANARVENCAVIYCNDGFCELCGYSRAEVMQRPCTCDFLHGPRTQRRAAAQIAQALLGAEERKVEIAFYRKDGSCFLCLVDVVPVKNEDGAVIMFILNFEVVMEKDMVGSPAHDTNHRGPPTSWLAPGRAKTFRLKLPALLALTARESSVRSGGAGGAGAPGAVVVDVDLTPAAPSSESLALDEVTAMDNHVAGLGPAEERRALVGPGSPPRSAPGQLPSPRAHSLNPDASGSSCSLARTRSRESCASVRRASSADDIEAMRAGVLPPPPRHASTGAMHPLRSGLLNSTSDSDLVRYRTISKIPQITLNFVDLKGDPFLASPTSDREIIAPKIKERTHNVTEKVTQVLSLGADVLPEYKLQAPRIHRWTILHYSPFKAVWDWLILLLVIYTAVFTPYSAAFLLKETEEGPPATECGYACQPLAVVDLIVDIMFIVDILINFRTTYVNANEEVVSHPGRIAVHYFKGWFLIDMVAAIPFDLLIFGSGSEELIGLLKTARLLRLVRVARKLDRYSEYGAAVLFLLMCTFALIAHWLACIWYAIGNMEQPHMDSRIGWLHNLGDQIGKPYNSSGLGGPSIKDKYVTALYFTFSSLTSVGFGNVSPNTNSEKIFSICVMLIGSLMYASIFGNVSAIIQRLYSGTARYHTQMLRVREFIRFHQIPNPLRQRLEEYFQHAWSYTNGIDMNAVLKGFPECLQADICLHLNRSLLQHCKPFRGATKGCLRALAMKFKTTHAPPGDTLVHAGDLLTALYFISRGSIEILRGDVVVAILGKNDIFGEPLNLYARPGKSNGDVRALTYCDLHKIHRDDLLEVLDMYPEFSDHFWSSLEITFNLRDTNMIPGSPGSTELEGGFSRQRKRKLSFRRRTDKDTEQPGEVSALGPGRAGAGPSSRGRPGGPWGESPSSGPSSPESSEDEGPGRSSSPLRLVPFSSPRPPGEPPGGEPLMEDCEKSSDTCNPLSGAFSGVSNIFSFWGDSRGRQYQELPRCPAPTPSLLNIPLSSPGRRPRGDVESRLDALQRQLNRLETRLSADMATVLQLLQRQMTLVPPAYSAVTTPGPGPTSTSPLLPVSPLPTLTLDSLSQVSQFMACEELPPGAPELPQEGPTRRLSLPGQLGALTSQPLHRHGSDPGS
Method in brief: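 Blockade is seen as reduced FluxOR thallium-flux fluorescence in U2OS cells expressing hERG from a BacMam construct, in Opti-MEM with 2% FCS. Concentration-response data fitted to the Hill equation for AC50.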

[17] = target: Rap guanine nucleotide exchange factor 3 (Homo sapiens) (UniProt O95398); assay: Confirmatory qHTS for antagonist of cAMP-regulated guanine nucleotide exchange factor 3 (EPAC1) (AID 1645880);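 note: plate controls were DMSO only for no effect and full effect of the ATA control for full effect; nearly all actives have a fitted effect of over 55% in size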
Sequence of Rap guanine nucleotide exchange factor 3 (Homo sapiens) (O95398 whole entry, looked up): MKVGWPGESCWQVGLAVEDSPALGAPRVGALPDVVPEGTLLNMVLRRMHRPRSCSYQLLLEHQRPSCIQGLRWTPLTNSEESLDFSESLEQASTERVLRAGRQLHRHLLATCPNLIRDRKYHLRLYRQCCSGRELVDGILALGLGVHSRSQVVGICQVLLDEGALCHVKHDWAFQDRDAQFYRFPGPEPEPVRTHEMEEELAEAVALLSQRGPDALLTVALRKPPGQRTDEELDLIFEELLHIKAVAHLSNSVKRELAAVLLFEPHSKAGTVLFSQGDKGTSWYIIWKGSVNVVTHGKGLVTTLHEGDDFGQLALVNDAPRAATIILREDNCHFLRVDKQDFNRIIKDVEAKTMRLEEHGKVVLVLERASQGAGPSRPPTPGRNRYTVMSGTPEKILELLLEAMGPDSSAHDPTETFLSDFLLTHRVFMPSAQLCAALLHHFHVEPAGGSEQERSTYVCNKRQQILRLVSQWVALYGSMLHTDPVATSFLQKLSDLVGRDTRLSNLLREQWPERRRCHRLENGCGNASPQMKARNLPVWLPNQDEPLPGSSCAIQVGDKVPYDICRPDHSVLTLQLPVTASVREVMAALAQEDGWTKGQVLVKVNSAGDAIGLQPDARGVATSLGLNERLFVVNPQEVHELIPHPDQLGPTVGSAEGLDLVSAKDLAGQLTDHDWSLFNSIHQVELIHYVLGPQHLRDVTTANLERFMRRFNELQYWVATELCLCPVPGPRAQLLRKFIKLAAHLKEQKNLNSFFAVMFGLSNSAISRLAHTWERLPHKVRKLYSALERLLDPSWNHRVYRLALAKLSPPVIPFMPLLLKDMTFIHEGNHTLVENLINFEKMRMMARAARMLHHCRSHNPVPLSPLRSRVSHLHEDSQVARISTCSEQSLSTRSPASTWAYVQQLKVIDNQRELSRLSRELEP
Method in brief: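 Nucleotide exchange uses 100 nM EPAC1, 250 nM RAP1B-BODIPY-GDP and 50 uM GDP, with compounds in a concentration-titration series. After 5 min at room temperature, fluorescence (480 nm ex/540 nm em) is read every 5 min for 30 min. Data are normalized to control ATA and DMSO.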

[18] = target: Rap guanine nucleotide exchange factor 3 (Homo sapiens) (UniProt O95398); assay: Confirmatory qHTS for agonist of cAMP-regulated guanine nucleotide exchange factor 3 (EPAC1) (AID 1645881);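 note: EPAC1 catalysed release of BODIPY-GDP from Rap1B seen as fluorescence loss; 100% = effect of cAMP agonist control; nearly all actives have a fitted effect of over 75% in size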
[19] = target: Rap guanine nucleotide exchange factor 4 (Homo sapiens) (UniProt Q8WZA2); assay: Confirmatory qHTS for agonist of cAMP-regulated guanine nucleotide exchange factor 4 (EPAC2) (AID 1645884);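 note: nucleotide exchange releases bodipy-GDP from Rap1 and this lowers its fluorescence; % is set by controls: 0 for no effect and ±100 for the full control effect; nearly all actives have a fitted effect of over 65% in size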
Sequence of Rap guanine nucleotide exchange factor 4 (Homo sapiens) (Q8WZA2 whole entry, looked up): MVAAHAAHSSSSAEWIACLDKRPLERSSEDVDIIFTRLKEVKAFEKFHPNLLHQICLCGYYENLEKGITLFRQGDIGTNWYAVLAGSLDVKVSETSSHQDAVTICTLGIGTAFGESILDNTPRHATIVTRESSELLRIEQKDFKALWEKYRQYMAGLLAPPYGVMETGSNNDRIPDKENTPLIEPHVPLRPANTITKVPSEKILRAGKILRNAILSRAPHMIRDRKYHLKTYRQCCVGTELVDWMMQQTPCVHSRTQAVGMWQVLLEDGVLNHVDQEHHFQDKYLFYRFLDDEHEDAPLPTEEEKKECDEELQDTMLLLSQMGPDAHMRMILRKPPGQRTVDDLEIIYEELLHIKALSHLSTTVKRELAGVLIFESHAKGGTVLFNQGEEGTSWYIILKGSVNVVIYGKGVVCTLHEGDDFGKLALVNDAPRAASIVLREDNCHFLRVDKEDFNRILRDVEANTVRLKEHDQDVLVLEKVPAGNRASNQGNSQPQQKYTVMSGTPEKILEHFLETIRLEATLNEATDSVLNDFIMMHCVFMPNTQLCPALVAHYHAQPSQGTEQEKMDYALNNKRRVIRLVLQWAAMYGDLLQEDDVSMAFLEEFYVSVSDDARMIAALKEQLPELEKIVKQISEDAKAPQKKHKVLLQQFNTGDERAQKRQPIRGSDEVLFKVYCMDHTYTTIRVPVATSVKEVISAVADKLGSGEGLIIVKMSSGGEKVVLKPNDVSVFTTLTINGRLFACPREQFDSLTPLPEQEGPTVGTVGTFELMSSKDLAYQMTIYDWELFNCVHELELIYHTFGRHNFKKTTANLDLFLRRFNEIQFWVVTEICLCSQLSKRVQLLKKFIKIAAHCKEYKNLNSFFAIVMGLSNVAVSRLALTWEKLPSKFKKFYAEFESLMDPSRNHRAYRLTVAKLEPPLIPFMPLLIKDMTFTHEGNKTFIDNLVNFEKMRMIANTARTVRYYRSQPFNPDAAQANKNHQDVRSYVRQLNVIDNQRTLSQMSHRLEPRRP

[20] = target: Rap guanine nucleotide exchange factor 4 (Homo sapiens) (UniProt Q8WZA2); assay: Confirmatory qHTS for antagonist of cAMP-regulated guanine nucleotide exchange factor 4 (EPAC2) (AID 1645885); note: % is set by controls: 0 for no effect and ±100 for the full control effect; nearly all actives have a fitted effect of over 25% in size
[21] = target: Rap guanine nucleotide exchange factor 3 (Homo sapiens) (UniProt O95398); assay: Counterscreen qHTS for agonist of cAMP-regulated guanine nucleotide exchange factor 3 (EPAC1) (AID 1645889); note: % of control where 0% means no effect; nearly all actives have a fitted effect of over 40% in size
Method in brief: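 Measured: fluorescence of BODIPY-GDP bound to Rap1B, which falls as exchange proceeds. Conditions include 50 uM competing GDP, 5 and 30 min reads, and a later cAMP challenge for antagonist detection.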

O=C(OC1CCN(CCCl)CC1)C(c1ccccc1)c1ccccc1
Potency [1]: 7.94 µM (active) | Potency [2]: 5.62 µM (active) | Potency [3]: 12.6 µM (active) | Potency [4]: 12.6 µM (active) | Potency [5]: 7.08 µM (active) | Potency [6]: 2.24 µM (active) | Potency [7]: 11.2 µM (active) | Potency [8]: inactive | outcome [9]: inactive | Potency [10]: inactive | Potency [11]: inactive | outcome [12]: inactive | activation [13]: -9.25% | outcome [14]: inactive | outcome [15]: inactive | Potency [16]: inactive | Potency [17]: inactive | Potency [18]: inactive | activation [19]: 6.37% [at 17.1 µM, percent relative to cAMP agonist control] | activity change, negative = inhibition [20]: -6.11% [at 12.7 µM] | activation [21]: -1.7% [at 30.8 µM]

— PubChem BioAssay (NCATS)
